Screens as filed in PubChem.
GRP78 ERSR act = qHTS for Inducers of the Endoplasmic Reticulum Stress Response (ERSR) in Human Glioma: qHTS; U87-MG GRP78 promoter luciferase reporter, 16 h; 0.02% of 420,000 active; AID 602332, 2012; Potency, µM, for inactives: at the top dose activation, actives largely listed as activators; further: series mostly up to about 76 µM; % of control where 0% means no effect; nearly all actives have a fitted effect of over 35% in size
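Stably transfected U87-MG human glioma cells carrying a GRP78-based luminescent sensor were seeded at 1000 cells/well, pin-dosed with compounds and incubated 16 h. Luciferase reagent was then added, and end-point luminescence was read after 10 min at room temperature.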
ALOX12 inh = Primary qHTS assay for inhibitors of human arachidonate 12S-lipoxygenase (ALOX12): Round 2. Potency, µM (top dose mostly 108 µM), for inactives: at the top dose activity change, negative = inhibition, actives largely listed as inhibitors. purified 12hLO, xylenol orange hydroperoxide absorbance. Polyunsaturated fatty acid lipoxygenase ALOX12 (Homo sapiens), P18054. 1.1% of 580,000 active; further: on the % scale 0 is the no-effect control and ±100 the full control effect
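Purified human 12hLO (150 nM final) in 25 mM Hepes, 0.01% Triton X-100, pH 7.0 was preincubated 15 min at room temperature with compound. Then 40 uM arachidonic acid was added, 30 min. Hydroperoxide was read by Fe-XO absorbance ratio 573/405 nm.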
VDR inhibitor = Inhibitors of the vitamin D receptor (VDR): qHTS; VDR-SRC2-3 peptide fluorescence polarization, 2 h; Potency, µM, without a hit: max response, negative = inhibition, actives largely listed as inhibitors; 0.93% of 400,000 active; further: on the % scale 0 is the no-effect control and ±100 the full control effect
Target sequence (P11473 whole entry, looked up): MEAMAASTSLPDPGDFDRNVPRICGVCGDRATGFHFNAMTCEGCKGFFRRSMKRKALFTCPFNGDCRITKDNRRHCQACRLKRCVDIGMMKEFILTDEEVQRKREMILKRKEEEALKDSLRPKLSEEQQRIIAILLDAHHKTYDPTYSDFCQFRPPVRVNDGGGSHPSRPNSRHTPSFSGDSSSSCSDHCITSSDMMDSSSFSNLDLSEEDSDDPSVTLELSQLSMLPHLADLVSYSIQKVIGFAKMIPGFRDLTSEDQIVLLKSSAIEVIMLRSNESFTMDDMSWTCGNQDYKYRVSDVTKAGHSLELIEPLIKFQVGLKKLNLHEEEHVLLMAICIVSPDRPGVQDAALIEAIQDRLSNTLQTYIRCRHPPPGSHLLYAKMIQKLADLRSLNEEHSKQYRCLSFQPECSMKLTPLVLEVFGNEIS
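Inhibition of the VDR/SRC2-3 peptide interaction is quantified by fluorescence polarization. Compounds (23 nl, pintool) incubate with the reagents for 2 hours at ambient room temperature.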
Sfp inh = qHTS Assay for Inhibitors of Bacillus subtilis Sfp phosphopantetheinyl transferase (PPTase); 4'-phosphopantetheinyl transferase ffp (Bacillus subtilis), Q9F4F7; Biochemical Sfp PPTase activity, qHTS; Potency, µM, for inactives: largest response in the series, negative = inhibition, usual class: inhibitors; 3.5% of 310,000 active; AID 1490, 2009;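 further: the enzyme is Sfp with the accession as filed and its product quenches rhodamine fluorescence; 0% = enzyme reaction without inhibitor and -100% = no enzyme wells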
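Compounds were incubated with enzyme (final 15 nM) for 15 min at room temperature before substrate addition started the reaction. Fluorescence at 525 nm excitation, 598 nm emission was recorded immediately and after 30 minutes.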
G9a inh = qHTS Assay for Inhibitors of Histone Lysine Methyltransferase G9a | Potency, µM (doses to about 102 µM), without a hit: at the highest dose activity, negative = inhibition, actives largely listed as inhibitors | G9a H3K9 monomethylation, AlphaScreen, 2 h | Histone-lysine N-methyltransferase EHMT2 (Homo sapiens), Q96KQ7 | 8.8% of 350,000 active; further: on the % scale 0 is the no-effect control and ±100 the full control effect; nearly all actives have a fitted effect of over 75% in size
Target sequence (Q96KQ7 913-1193 limits assumed): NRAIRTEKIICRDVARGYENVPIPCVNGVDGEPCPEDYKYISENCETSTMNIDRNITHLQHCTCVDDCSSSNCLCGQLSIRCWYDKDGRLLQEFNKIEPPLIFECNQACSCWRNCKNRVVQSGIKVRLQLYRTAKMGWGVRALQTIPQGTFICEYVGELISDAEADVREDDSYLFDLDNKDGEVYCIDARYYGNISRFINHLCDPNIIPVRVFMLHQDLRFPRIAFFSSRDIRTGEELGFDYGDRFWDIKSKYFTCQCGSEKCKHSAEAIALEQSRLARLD
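Quantitative HTS format: methyltransferase activity on a biotin-tagged H3K9 peptide is measured by AlphaScreen, using a rabbit anti-monomethyl-H3K9 antibody with streptavidin donor and anti-IgG acceptor beads. Final levels are 20 nM enzyme, 500 nM peptide, 20 uM SAM; 2 h RT.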
The depositor's hits bear a star; u = inconclusive; x = no result shown; [ ] = dose if it differs, or a comment. The sample as a whole holds a higher share of hits than the screen did. The call rests on the fitted dose curve; in most records, active means well fitted curve in the direction sought with a large enough effect; inconclusive means small, poorly fitted or top-dose-only effect, or another doubt; inactive means no such curve, though single readings can be large; an effect the other way counts as inactive or inconclusive. Potency means the concentration at half of the fitted maximal effect.

SMILES	GRP78 ERSR act	ALOX12 inh	VDR inhibitor	Sfp inh	G9a inh
CCNC(=S)NNC(=O)C(C)(C)O	x	-5%	x	x	x
O=C(c1cccc(Cl)c1)N1CCC2(CC1)NC(=O)N(c1ccccc1Cl)N2	x	1.6µM*	x	x	x
Cc1ccc(Sc2c(C)nn(-c3ccccc3)c2OC(=O)C(C)(C)C)cc1	-1%	u	u	x	10µM*
COc1ccc(Cc2nnc(NC(=O)c3c(-c4ccccc4)noc3C)s2)cc1OC	x	-13%	x	-22%	40µM*
Cc1ccccc1-c1nnc(SCC(=O)N(CC(C)C)c2c(N)n(CC(C)C)c(=O)[nH]c2=O)n1C	-1%	0%	-5%	14%	50µM*
CCc1c(C)sc(NC(=O)c2cc(-c3ccco3)on2)c1C#N	-1%	u	u	u	13µM*
COc1ccc(-c2cc3c(=O)n(CCNC(=O)c4c(F)cccc4Cl)ccn3n2)cc1	x	17%	x	x	x
CCOC(=O)N1CCC(NC(=O)c2cc3cc(C)ccc3[nH]2)CC1	x	-15%	x	x	x
Cc1ccccc1NNC(=O)C(=O)NNc1ccccc1C	0%	u	-11%	-17%	u
CNC(=O)c1ccc(CN2C(=O)C(C)=C(c3ccc(C)c(C)c3)S2(=O)=O)cc1	x	-14%	x	x	x
CC(=O)C1=C(O)C(=O)N(c2ccc(Br)cn2)C1c1ccccc1[N+](=O)[O-] (stereo unspecified)	0%	u	0%	-27%	40µM*
N#Cc1ccc(C(=O)N2CCC(Cc3nc(-c4ccncc4)n[nH]3)C2)cc1 (stereo unspecified)	x	-4%	x	x	x
COCCNc1nnc(SCC(=O)NC(=O)c2ccccc2)s1	-2%	0%	30%	x	50µM*
Fc1ccc(OCCOCCN2CCCC2)cc1	-7%	-45%	15%	x	x
CN1CCN(C(=S)c2cn(Cc3ccc(Br)cc3)c3ccccc23)CC1	-1%	0%	-19%	12%	35µM*
CCn1c(SCC(=O)O)nc2sc3c(c2c1=O)CCC3	-2%	0%[57.4 µM]	3%	26%	45µM*
O=C(c1cc(Cl)ccc1O)N1CCN(S(=O)(=O)c2ccccc2)CC1	x	3%	x	x	x
Cc1ccc(/C=N/Nc2cn[nH]c(=O)n2)o1	2%	-3%	7%	50µM*	25%
CN(C)c1ccc2nc3c(=O)[nH]c(=O)nc-3n(CC(O)C(O)C(O)CO)c2c1 (stereo unspecified)	-12%	0%	-21%	-20%	50µM*
Cc1oc(-c2ccccc2)nc1C(=O)OCC(=O)NC(C)C(C)C (stereo unspecified)	x	4%	x	x	x
Cc1ccc(C(C)C)c(OCCCN(C)Cc2ccccc2)c1	-5%	u	-10%	-75%	10µM*
Cc1ccc(S(=O)(=O)/N=C(/NC(=S)Nc2ccccc2)c2ccccc2)cc1	-5%	u	-25%	-15%	u
Cc1cc(C(=O)N2CCC(N3C(=O)C4(CCCC4)C3c3ccccc3)CC2)nn1C (stereo unspecified)	x	32%	x	x	x
COc1ccc(N2CCN(C(=O)c3ccccc3Br)CC2)c([N+](=O)[O-])c1	4%	6%	0%	3%	56µM*
Cc1ccc2c(c1)/C(=C/c1ccc(F)cc1)C(=O)N2	u	-22%	u	-10%	-24%
SMILES	GRP78 ERSR act	ALOX12 inh	VDR inhibitor	Sfp inh	G9a inh
CCCNc1nc(-c2ccc(S(=O)(=O)N3CCCCCC3)cc2)cs1	x	32µM*	x	x	x
COc1ccc(NC(=O)CN(C)C(=O)c2ccc(C)c(S(=O)(=O)N3CCCCC3)c2)cc1	-1%	112%	7%	x	x
Cc1cccc(C)c1OCC(=O)Nc1cccc(S(=O)(=O)N2CCCC2)c1	-4%	1%	-4%	x	2%
O=C1Cc2c(-c3cccc(N4CCOCC4)c3)n[nH]c2CN1Cc1ccccn1	x	43%[176 µM]	x	x	x
COc1ccccc1-c1cc(=O)c2c(O)ccc([N+](=O)[O-])c2o1	-1%	-31%	-11%	4%	-10%[59 µM]
COc1cc(/C=N/n2c(-c3ccc4c(c3)NC(=O)CO4)csc2=Nc2cccc(C)c2)ccc1O	-5%	u	-6%	-27%	10µM*
O=C1c2cc(N3CCOCC3)nc(-c3cccc(O)c3)c2CN1CC(F)(F)F	x	-29%[176 µM]	x	x	x
CC(C)(C)C(=O)/C=c1/[nH]c(=O)/c(=C/c2ccc(O)c(Cl)c2)s1	x	-38%	x	x	x
COc1ccc(/C=N/n2c(-c3n[nH]c4c3CCC4)n[nH]c2=S)cc1	-3%	u	3%	11%	1.6µM*
O=c1[nH]c(-c2ccc(Cl)cc2)cs1	0%	-16%	-9%	3%	-9%
COc1ccc2c(c1)C(C)CC(C)(C)N2C(=O)NC1CCCCC1 (stereo unspecified)	0%	-12%	-10%	-1%	45µM*
N#Cc1cccc(CN2CCC3(CC2)COCCN3C(=O)OCc2ccccc2)c1	x	-17%[176 µM]	x	x	x
CCN(CC)c1ccc(NC(=S)Nc2ccc(F)cc2)cc1	0%	u	u	45µM*	13µM*
Fc1cccc(NC(=S)NNc2c3ccccc3nc3ccccc23)c1	-3%	40µM*	6%	-9%	16µM*
Cc1cccc(Cc2c(C)nc(Nc3nc(C)c4cc(C)ccc4n3)[nH]c2=O)c1	x	-1%	x	x	x
Cn1nccc1C(=O)N1CCC2(CC1)NCCc1c2[nH]c2ccccc12	x	5%	x	x	x
CCN1C(=O)C2CC3(CCN(C(=O)CCc4c(C)nn(C)c4C)CC3)CN2C1=O (stereo unspecified)	x	10%	x	x	x
N#Cc1ccc(C(=O)NCC2CCCCC2)cc1	6%	-4%	0%	13%	50µM*
CCOC(=O)c1c(C)n(C)c2ccc(OCC(O)CNC(CC)CO)cc12 (stereo unspecified)	-4%	0%	1%	-5%	u
Cn1cccc1Cc1nnc(SCC(=O)Nc2ccc(Cl)cc2)n1-c1ccc(F)cc1	-4%	82%	-6%	-3%	45µM*
COc1cc(C(C[N+](=O)[O-])c2c(-c3ccccc3)cc3ccccn23)cc(OC)c1OC (stereo unspecified)	-3%	u	-15%	56µM*	35µM*
CCOC(=O)c1sc2nc3n(c(=O)c2c1C)CCC(C)CC3 (stereo unspecified)	0%	u	-17%	22µM*	10µM*
Cc1cccc(N2CCN(C(=O)c3ccc4c(c3)N(C(=O)c3ccccc3)CC4)CC2)c1C	x	52%	x	x	x
CCN1CCSc2ccc(C(=O)Nc3ccc(NC(C)=O)cc3)cc21	-5%	-10%	-14%	-8%	50µM*
COc1ccc(Cc2nc3c4c(ncn3n2)Oc2cc(O)ccc2C4c2ccc(OC)cc2)cc1 (stereo unspecified)	x	16%	x	x	x
COc1cc(NC2c3ncccc3C(=O)N2Cc2ccco2)cc(OC)c1 (stereo unspecified)	0%	u	-16%	45µM*	25µM*
CCCn1c(=S)[nH]c2ccccc2c1=O	10%	9%	9%	23%	-44%
CC(CC(=O)Nc1nnc(C(C)(C)C)s1)c1ccccc1 (stereo unspecified)	-4%	-9%	u	50µM*	25µM*
CC(=C/c1ccccc1)/C=N/N1CCN(Cc2ccc(C)cc2)CC1	-4%	-7%	-6%	-10%	u
COc1cc(OC)c(C2Nc3cccc4cccc(c34)N2)c(OC)c1	-2%	u	-5%	-17%	28µM*
